Changes are numbered by the printed parent chain. Over roughly 5,800 sequences, “enrichment r” has its median near 0.54; the highest 2% begin near 16. For the sample, the highest values were picked, then their nearest neighbours and some sequences at random.
B1: ENSG00000136451:be:win_1501|CDS_3pUTR|ENSG00000136451|bound_else_gene|NA|bound_elsewhere_windowed (ssRNA)
RNA: GGGAGUUCUACAGUCCGACGAUCGCAAUGAGACCUGUAGAGAGCAUGCCUUUCUUGCCCCAAGCUUUGCCUACAUCACCGCCUUGGUAAACAGUAUUAUAAAAUCAAAAUAUGGGUAAAAGUAAAUAUUUACCAGCAACUUAACAACAGAGGAUUGAGCAUCA
B2: chr8:41262032:41262394:-|3pUTR|ENSG00000104332|msi1|total|mutant (ssRNA)
RNA: GGGAGUUCUACAGUCCGACGAUCGGCCGUUCUGACCUGUUGCCAGCAGAUACACAGGACAUGGAUGAAAUUCCCGUUUCCUCCCGUUUCUUCCUGCCGUACUCCUCUUUCCGAUCCUAAGUCUCUUACAAAAGCUUUGAAUACCAACAGAGGAUUGAGCAUCA
B3: chr1:6522505:6522606:-|3pUTR|ENSG00000162408|msi1|FALSE|unique (ssRNA)
RNA: GGGAGUUCUACAGUCCGACGAUCCUGGGAUUACAGGCGUGAGCCACUGCGCCUGGCCUGAAGCUAUUCUUUACAAAAGCUCUUAGUUUUUGUUUGUUUGUUUGUUUUUUUCUUUUGCGACGGACUCUCUGUCGCCAAGGCUGGCAACAGAGGAUUGAGCAUCA
B4: chr12:95077336:95077437:-|3pUTR|ENSG00000180263|msi1|FALSE|unique (ssRNA)
RNA: GGGAGUUCUACAGUCCGACGAUCUCCUCAUUGACCCAUCCGCAUCUCUGUUUAUCCAAGACUUCUCUGUGAUAGCUGACCCUUAGUCUUUCUCUCCCCUAUUCCUCCAGACUAGAUCCUGUCUCCUUCCUGCAGCCCCGACACCAACAGAGGAUUGAGCAUCA
B5: chr2:121605696:121605828:-|CDS|ENSG00000074054|unk|total|mutant (ssRNA)
RNA: GGGAGUUCUACAGUCCGACGAUCGACCGACUAUUUCUCAGACAAACAGAAGUCUGCUGACCUUGAGCAUGACCAGACCAUGUCCGAUAAACUUGUGGAUGGACUUGCUACCUCUUGGGUGAACUCCCGCAAUUACAAGGUAAGCAACAGAGGAUUGAGCAUCA
B6: chr10:24583932:24584033:-|3pUTR|ENSG00000107863|unk|total|mutant (ssRNA)
RNA: GGGAGUUCUACAGUCCGACGAUCAACAAAAGUGCCUCAUCAUAAAAAUACAGUUGGUUUUCCGGGUGCCAUAUUGUUAAAAUCCGAUAACUUACUUACAUUGAAUAAACGAAUGCGUUUUAUUGGUAACAGAUAUCAUUACAUCAACAGAGGAUUGAGCAUCA
B7: chr5:171862525:171862626:-|3pUTR|ENSG00000072803|msi1|FALSE|unique (ssRNA)
RNA: GGGAGUUCUACAGUCCGACGAUCGACAGUGCAUGGAAAGGACGUUGGCAUCCAAUUGGCACUCCUUCUCCCUUAUUCAAUAUUAGGUUUGAUUUGCCCUUCGCCAUUGUUUCCAAAGAUCAAGGAAUGUCAAUAACAUUUUAACAACAGAGGAUUGAGCAUCA
B8: chr7:56101660:56101848:-|3pUTR|ENSG00000106153|msi1|FALSE|unique (ssRNA)
RNA: GGGAGUUCUACAGUCCGACGAUCUGGAGAGAUGGAAAAUCAGCUCUCAUAACUAAGUUAAUUUAGUAUAAAAAUAGAAUUGAUAGUGAGGGUAUAAAGUGUAACCAUCAGUUAAACCUCUCCUGUCAUUCCUGGCUUCCUUGCCAACAGAGGAUUGAGCAUCA
B9: chr7:101137467:101137738:+|3pUTR|ENSG00000106366|msi1|FALSE|unique (ssRNA)
RNA: GGGAGUUCUACAGUCCGACGAUCGUUAAAAGAUGGUAAACCAGAUCUGUCUCCAAGACCUUGGCCUCUCCUUGGAGGACCUUUAGGUCAAACUCCCUAGUCUCCACCUGAGACCCUGGGAGAGAAGUUUGAAGCACAACUCCCCAACAGAGGAUUGAGCAUCA
B10: chr14:74942539:74942640:-|3pUTR|ENSG00000119630|msi1|total|mutant (ssRNA)
RNA: GGGAGUUCUACAGUCCGACGAUCGUGUAUUUAUUACCGUCACACUCUUCAGUGACUCCUGCUGGUACCUGCCCUCUAUUUAUCCGCCAACUGUUUCCCUGCUGAAUGCCUCGCUCCCUUCAAGACGAGGGGCAGGGAAGGACACAACAGAGGAUUGAGCAUCA
B11: chr1:151048051:151048152:+|CDS|ENSG00000143443|unk|FALSE|unique (ssRNA)
RNA: GGGAGUUCUACAGUCCGACGAUCGACCGCCUGGCUGGACCAGCGGCUGCCGAGCUCUUGGCCGCCACGGUGUCCACCGGCUUUAGCCGGUCGUCCGCCAUUAACGAGGAGGAUGGGUCUUCAGAAGAGGGGGUUGUGAUUAAUCAACAGAGGAUUGAGCAUCA
B12: chrX:65741840:65741941:+|3pUTR|ENSG00000147065|msi1|total|mutant (ssRNA)
RNA: GGGAGUUCUACAGUCCGACGAUCAAAUUGUUUUUGGAGGGGUUUAUGCUCAAUCCAUGUUCUAUUUCAGUGCCAAUAAAAUUCCGGAAGACUUCACAGUGACUCAAUCGUUCUUUGUGGUAUGAGUGGGCCGCUGUAAGAUAUCAACAGAGGAUUGAGCAUCA
B13: chr12:106067485:106067586:-|CDS|ENSG00000074590|msi1|FALSE|unique (ssRNA)
RNA: GGGAGUUCUACAGUCCGACGAUCCCUGAAGAAGCGAAGCAACAGCGAGCAUCGCUCUCACAGCACUGGCUUCAUUGAAGGUGUAGUUGGUCCUGCCUUACCCUCUACUUUCAAGAUGGAGCAGGACUUGUGCAGGACUGGCGUCAACAGAGGAUUGAGCAUCA
B14: chr4:185586528:185586629:-|3pUTR|ENSG00000154556|msi1|FALSE|unique (ssRNA)
RNA: GGGAGUUCUACAGUCCGACGAUCAUCCAUAUGAUAUGUUGUACAUUUUAUGGAAAUGUAAUAGAAUCUCACACAUUAUUUUAUAGAAAUAGAGUACAGAAGCAUCACAAGUAUUAAAGUUGGUUUUAGCAAGGAUUAGGAUUACAACAGAGGAUUGAGCAUCA
B15: chr7:2728618:2728646:-|3pUTR|ENSG00000146535|msi1_unk|FALSE|overlapping (ssRNA)
RNA: GGGAGUUCUACAGUCCGACGAUCUUUAAUUUCACUGUUAAUCCUUAUUGUCUUUUUUAUUAAGAUGUUGGAAAAGCAGGAGGUAGUUGUGCCUCAAUUAUUGCAAAAAUGUAACAAUAAAGUUCCUCAAAAUAAGAUCUGUUCCAACAGAGGAUUGAGCAUCA
B16: ENSG00000136451:be:win_1601|3pUTR|ENSG00000136451|bound_else_gene|NA|bound_elsewhere_windowed (ssRNA)
RNA: GGGAGUUCUACAGUCCGACGAUCAAUAUUUACCAGCAACUUAACUUUUAGUUGAUUAAAGCAAAAAGUAAACCAUGAAAUUGGGAGAUUUUAUUACAUUAGUUAAUAAGAGUGUGGUAGCAUUUUUCUCCAAUUUGGCUGGGACAACAGAGGAUUGAGCAUCA
B17: chr4:168926953:168927063:+|3pUTR|ENSG00000129116|msi1_unk|total|mutant (ssRNA)
RNA: GGGAGUUCUACAGUCCGACGAUCCAAAAGAGUUUUCUAACAAGGUUAAUACCUCCGUUCUUAACAUUUUUUUUCUUUAUGUGCCGUGUUUUCAUGCUACCUUGGCCGGAAACUUAUUUACAAACCAUAUUAAAAGGCUAAUUUCAACAGAGGAUUGAGCAUCA
B18: chr4:185586528:185586629:-|3pUTR|ENSG00000154556|msi1|total|mutant (ssRNA)
RNA: B14 RNA with U61C, A62C, U83C, A84C, U89C, A90C, U126C, A127C, U136C, A137C
B19: chrX:131089436:131089558:+|3pUTR|ENSG00000147256|unk|FALSE|unique (ssRNA)
RNA: GGGAGUUCUACAGUCCGACGAUCGGGAAACCUCAAGUGUAGGUCUAAUUAGUGUUUCUGGGAUCCAAAGUUAGAGGAAAAUUUAGAUUUUAUUGCCUGGAUCUGCUUUAAAGACAAUUGGUGUUUACACCCUCUUGUCAGCAACAACAGAGGAUUGAGCAUCA
B20: chr12:98549714:98549829:+|3pUTR|ENSG00000120802|unk|FALSE|unique (ssRNA)
RNA: GGGAGUUCUACAGUCCGACGAUCGAAGAUGUAUAUUUAGACCAGCACACAAUUUUGAUUUCAAUUAGCCUUAUUCUAAUAUUUAGCUUUUAGAUCUUUCAUACACAUUUUCACGUACUUUGCAAUUGAGACCAGAAAGACUUGCAACAGAGGAUUGAGCAUCA
B21: chr12:98549714:98549829:+|3pUTR|ENSG00000120802|unk|total|mutant (ssRNA)
RNA: B20 RNA with U37C, A38C, U65C, A66C, U83C, A84C, U90C, A91C
B22: chr20:53567570:53567671:-|3pUTR|ENSG00000171940|unk|FALSE|unique (ssRNA)
RNA: GGGAGUUCUACAGUCCGACGAUCUCACAAGCUGAGCCAUAUGUACAUAAUCUAGAUUUUGUUUUCAUAGUUUUGCACUUUUAUAGCCUAUUUUUGAAGAUUAACACAUUUGCAAGAUGAUUGACUCAAUCUUUGCCUAAUCCACAACAGAGGAUUGAGCAUCA
B23: chrX:131089436:131089558:+|3pUTR|ENSG00000147256|unk|total|mutant (ssRNA)
RNA: B19 RNA with U39C, A40C, U49C, A50C, U71C, A72C, U83C, A84C
B24: chr4:168926953:168927063:+|3pUTR|ENSG00000129116|msi1_unk|FALSE|overlapping (ssRNA)
RNA: B17 RNA with C54U, C55A, C83U, C84A, C105U, C106A
B25: chr12:7729382:7729740:-|three_prime_utr|ENSG00000198178|control|control|control (ssRNA)
RNA: GGGAGUUCUACAGUCCGACGAUCAUCUACAUAUAAAUGAAAUAUUCUCCCUGGAAAUGUGUUUGGGUUGGCAUCCACCGUUGUAGAAAGCUAAAUUGAUUUUUUAAUUUAUGUGUAAGUUUUGUACAAGGAAUGCCCCUAAAACAACAGAGGAUUGAGCAUCA

Each binder was assayed against MSI1 full-length (mouse, UniProt Q61474 1-362) (assay: nsRBNS (natural sequence RNA bind-n-seq); RBNS binding buffer (assumed for nsRBNS): 25 mM Tris pH 7.5, 150 mM KCl, 3 mM MgCl2, 0.01% Triton X-100, 500 ug/ml BSA, 20 U/ml SUPERase-In, 4 C; UNK is unkempt and MSI1 is Musashi-1; names of the RNAs are library labels; protein concentration not given here; high values mean tight binding).
Chain of MSI1 full-length (Q61474 whole entry): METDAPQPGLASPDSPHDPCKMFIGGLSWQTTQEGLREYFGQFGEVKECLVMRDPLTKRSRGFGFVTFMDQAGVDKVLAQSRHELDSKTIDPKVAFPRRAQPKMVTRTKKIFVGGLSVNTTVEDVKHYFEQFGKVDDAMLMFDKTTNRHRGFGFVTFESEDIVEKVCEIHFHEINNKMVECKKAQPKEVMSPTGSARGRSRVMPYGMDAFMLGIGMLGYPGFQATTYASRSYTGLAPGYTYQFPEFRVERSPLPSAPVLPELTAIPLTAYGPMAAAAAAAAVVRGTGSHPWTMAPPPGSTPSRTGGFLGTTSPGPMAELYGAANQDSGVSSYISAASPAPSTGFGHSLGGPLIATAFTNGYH

In order of falling binding signal:
1. B14  34.5 enrichment R
2. B20  23.7 enrichment R
3. B19  20.8 enrichment R
4. B24  20 enrichment R
5. B8  5.86 enrichment R
6. B22  4.98 enrichment R
7. B16  1.37 enrichment R
8. B4  1.24 enrichment R
9. B21  0.832 enrichment R
10. B1  0.827 enrichment R
11. B17  0.747 enrichment R
12. B18  0.725 enrichment R
13. B7  0.699 enrichment R
14. B25  0.681 enrichment R
15. B5  0.532 enrichment R
16. B11  0.497 enrichment R
17. B2  0.417 enrichment R
18. B6  0.389 enrichment R
19. B3  0.372 enrichment R
20. B10  0.338 enrichment R
21. B15  0.334 enrichment R
22. B9  0.316 enrichment R
23. B13  0.282 enrichment R
24. B23  0.224 enrichment R
25. B12  0.205 enrichment R
